Assay outcomes as filed in PubChem.
DAX1 inh-1: DAX1 (NR0B1) inhibitors on StAR promoter, primary screen, cell-based, luminescence, SF-1 (NR5A1), full-length DAX-1 | HEK293T StAR-luciferase reporter, SF-1/DAX-1 repression relief | inhibition, % at 6.8 µM | actives 1.1% (n = 370,000);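 active = inhibition above the mean over all tested compounds plus 3 SD, cut at about 3.6% in these data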;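 also: 0% = DAX-1 cells with DMSO and 100% = cells lacking DAX-1 with DMSO; higher inhibition means more luminescence from relief of DAX-1 repression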
hgDAF-12 ag: H. glycines DAF-12 receptor agonists, primary screen, cell-based, luminescence, HEK293, GAL4 fusion, UAS-luciferase; activation, % at 6.8 µM; HEK293 GAL4-hgDAF12 UAS-luciferase reporter, agonist luminescence; normalized to butyrate control; actives 1.8% (n = 370,000); Nuclear hormone receptor DAF-12 (Heterodera glycines), GAL4 fusion;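 active = activation above a cutoff set at the mean of all screened compounds plus 3 SD, cut at about 10% in these data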;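 also: 0% = DMSO wells and 100% = sodium butyrate wells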
hcDAF-12 act: H. contortus DAF-12 nuclear receptor activators, primary screen, cell-based, luminescence, HEK293, lit1-tk-luc reporter | HEK293 hcDAF-12 lit1-tk-luc reporter; 0% DMSO, 100% Δ7-dafachronic acid | activation, % at 6.8 µM | actives 1.4% (n = 370,000);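 active = activation above the mean of all tested compounds plus 3 SD, cut at about 5.5% in these data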;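 also: 100% = response to 3 µM Δ7-dafachronic acid high control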
DAX1 inh-2: DAX1 (NR0B1) inhibitors, primary screen, cell-based, HEK293, Gal4-DAX1, luciferase luminescence; HEK293 Gal4-DAX1 luciferase reporter; inhibition, % at 6.75 µM; actives 0.99% (n = 340,000); AID 504766, 2011;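 active = inhibition above the mean over all tested compounds plus 3 SD, cut at about 4.2% in these data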;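 also: 0% = DAX1-transfected cells with DMSO and 100% = empty-vector control cells with DMSO; inhibition shows as a rise in luminescence from relieved DAX1 repression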
Target sequence (P51843 207-470 limits assumed): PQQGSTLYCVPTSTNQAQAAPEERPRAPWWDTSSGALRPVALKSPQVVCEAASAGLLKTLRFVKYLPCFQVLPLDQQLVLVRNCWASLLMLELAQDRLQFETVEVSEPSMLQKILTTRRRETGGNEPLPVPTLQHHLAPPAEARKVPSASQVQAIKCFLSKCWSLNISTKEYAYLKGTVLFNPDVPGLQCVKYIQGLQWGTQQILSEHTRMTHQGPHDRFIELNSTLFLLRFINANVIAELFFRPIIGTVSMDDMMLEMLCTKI
ssDAF-12 act: S. stercoralis DAF-12 nuclear receptor activators, primary screen, cell-based, luminescence, HEK293, GRIP1 co-expression, lit1-tk-luc. AID 652126, 2013. activation, % at 6.8 µM. Nuclear hormone receptor DAF-12 (Strongyloides stercoralis). HEK293 ssDAF-12/GRIP1 lit1-tk-luc reporter; % of 3 µM dafachronic acid response. actives 1% (n = 370,000);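 active = activation above the mean over all tested compounds plus 3 SD, cut at about 0.9% in these data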;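 also: 0% = DMSO-only wells and 100% = 3 µM delta7-dafachronic acid wells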
Starred values were filed as active, the others as inactive. Compounds with a hit are over-represented: about 4.1% of the library has one in this group of screens.

How did O=C(NNC(=O)c1ccccc1Br)c1ccc(Cl)cc1 do in these assays?
DAX1 inh-1: 0.4; hgDAF-12 ag: 0.3; hcDAF-12 act: -3.2; DAX1 inh-2: 0.6; ssDAF-12 act: -1.1

What do the screens show for `C=CCN1C=C2C(=O)C(C)(OC(=O)C3CCCC3)C(=O)C=C2C=C1c1ccsc1` (centres undefined)?
DAX1 inh-1: 0.6; hgDAF-12 ag: 6.0; hcDAF-12 act: 4.3; DAX1 inh-2: 1.0; ssDAF-12 act: 1.4*

What do the screens show for `Cc1cc2ncc(-c3ccc(Cl)cc3)c(N)n2n1`?
DAX1 inh-1: 4.0*; hgDAF-12 ag: 7.6; hcDAF-12 act: 0.3; DAX1 inh-2: 0.8; ssDAF-12 act: -0.3

What do the screens show for `CCOC(=O)c1c(C)nsc1NC(=O)C1(C)CCN1C(=O)CC` (centres undefined)?
DAX1 inh-1: 0.1; hgDAF-12 ag: -2.6; hcDAF-12 act: -0.2; ssDAF-12 act: -1.6

How did O=C(Oc1ccccc1N1C(=O)C2CC=CCC2C1=O)c1ccc(Br)cc1 (centres undefined) do in these assays?
DAX1 inh-1: 0.7; hgDAF-12 ag: 0.3; hcDAF-12 act: 0.9; DAX1 inh-2: 0.3; ssDAF-12 act: 1.2*

How did Cc1[nH]n(-c2ccccc2)c(=O)c1C(c1cccc([N+](=O)[O-])c1O)c1c(C)[nH]n(-c2ccccc2)c1=O do in these assays?
DAX1 inh-1: -0.3; hgDAF-12 ag: -1.7; hcDAF-12 act: 0.6; DAX1 inh-2: -0.7; ssDAF-12 act: -0.1

What do the screens show for `Cc1c(OCC(=O)N[C@@H](Cc2ccccc2)C(=O)O)ccc2c1oc(=O)c1ccccc12`?
DAX1 inh-1: 0.3; hgDAF-12 ag: -1.9; hcDAF-12 act: 0.4; DAX1 inh-2: 4.5*; ssDAF-12 act: -1.2

How did O=C(O)c1ccc(CS(=O)(=O)c2cccc(C(F)(F)F)c2)o1 do in these assays?
DAX1 inh-1: 0.4; hgDAF-12 ag: -0.9; hcDAF-12 act: -0.7; DAX1 inh-2: 4.5*; ssDAF-12 act: -0.7

What do the screens show for `COc1ccccc1NC(=O)C/C(C)=N/NC(=O)COc1c(Br)cc(Br)cc1OC`?
DAX1 inh-1: 4.2*; hgDAF-12 ag: 0.9; hcDAF-12 act: -0.5; DAX1 inh-2: 2.9; ssDAF-12 act: -1.7

How did COC(=O)C1CN(Cc2cn(Cc3ccc(Cl)cc3)nn2)CCS(=O)(=O)N1Cc1ccc(Cl)cc1 (centres undefined) do in these assays?
DAX1 inh-1: -1.9; hgDAF-12 ag: -4.7; hcDAF-12 act: -3.8; ssDAF-12 act: -2.2

Results for Cc1cc(C)c2c(N)c3ccccc3nc2n1 ?
DAX1 inh-1: 1.9; hgDAF-12 ag: 11.1*; hcDAF-12 act: 18.3*; DAX1 inh-2: -0.9; ssDAF-12 act: 4.0*

How did CC1CN(S(=O)(=O)c2ccc(C(=O)Nc3ccc(S(=O)(=O)Nc4nccs4)cc3)cc2)CC(C)O1 (centres undefined) do in these assays?
DAX1 inh-1: 1.8; hgDAF-12 ag: -1.8; hcDAF-12 act: 1.5; DAX1 inh-2: 3.1; ssDAF-12 act: -0.6

Results for Cc1[nH]c2ccccc2c1Cc1nnc(SCC(N)=O)o1 ?
DAX1 inh-1: 1.0; hgDAF-12 ag: 2.8; hcDAF-12 act: 5.1; DAX1 inh-2: 4.7*; ssDAF-12 act: -1.4

Results for CC1CCCCC1Nc1ncnc2sccc12 (centres undefined) ?
DAX1 inh-1: -0.9; hgDAF-12 ag: -1.0; hcDAF-12 act: -3.2; DAX1 inh-2: -2.3; ssDAF-12 act: -1.4

What do the screens show for `O=C(NCC1COc2ccccc2O1)c1ccc(NC(=O)c2cccc(F)c2)cc1` (centres undefined)?
DAX1 inh-1: -0.6; hgDAF-12 ag: -7.6; hcDAF-12 act: -3.5; ssDAF-12 act: -1.7

What do the screens show for `CC(=O)c1c(C(=O)O)c2ccccc2[nH]c1=O`?
DAX1 inh-1: 0.1; hgDAF-12 ag: -1.4; hcDAF-12 act: 0.1; DAX1 inh-2: 4.8*; ssDAF-12 act: -1.4

What do the screens show for `O=C(COC(=O)CN1C(=O)NC2(CCCC2)C1=O)Nc1ccccc1C(F)(F)F`?
DAX1 inh-1: 1.5; hgDAF-12 ag: 0.3; hcDAF-12 act: 0.2; DAX1 inh-2: 12.0*; ssDAF-12 act: -1.2
